Test results taken from PubChem BioAssay (NCI).
About 79,000 compounds went through this panel and 15% of them were active in at least one assay; those are over-represented in the sample as a whole. Active and inactive are the calls of the source. Rule as the data show it: active = growth inhibition above about 70%; inactive = the rest.

What was measured:
[1] = NCI Yeast Anticancer Drug Screen. Data for the rad52 strain (AID 147);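 also: 0% = growth of vehicle-treated control cultures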; details: S. cerevisiae rad52 mutant growth inhibition, hits give high values
Outline: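 DNA repair-defective yeast; compound exposure; growth scored against vehicle controls.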

[2] = NCI Yeast Anticancer Drug Screen. Data for the wt1 strain (AID 149);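 also: 0% = growth of vehicle-treated wt1 cultures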; details: S. cerevisiae wt1 strain (SPY 50644) growth inhibition, hits give high values
Outline: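 Using yeast strain wt1, compound-induced growth inhibition was determined against vehicle-treated cultures.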

[3] = NCI Yeast Anticancer Drug Screen. Data for the rad50EPP+ strain (AID 151);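 also: 0% = growth of vehicle-treated control cultures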; details: S. cerevisiae rad50 mutant strain, hits give high values
Outline: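 rad50EPP+ yeast treated with test compounds. Readout: growth vs vehicle control.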

[4] = NCI Yeast Anticancer Drug Screen. Data for the mgt1 strain (AID 153); details: S. cerevisiae mgt1 mutant growth inhibition, hits give high values
Outline: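 Growth inhibition relative to vehicle controls was scored for the mgt1 yeast strain after compound exposure.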

[5] = NCI Yeast Anticancer Drug Screen. Data for the rad50 strain (AID 155);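 also: 0% = growth of vehicle-only cultures of the same strain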; details: S. cerevisiae rad50 strain growth inhibition, hits give high values
Outline: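 Relative growth inhibition (compound vs vehicle) was measured in yeast with a defined repair-gene alteration.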

[6] = NCI Yeast Anticancer Drug Screen. Data for the mec2-1 strain (AID 157); details: S. cerevisiae mec2-1 strain, hits give high values
Outline: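 Growth inhibition is read against vehicle-treated controls after compound exposure of the mec2-1 yeast strain, which is defective in DNA damage repair or cell cycle control.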

[7] = NCI Yeast Anticancer Drug Screen. Data for the rad14 strain (AID 159);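 also: 0% = growth of vehicle-treated control cultures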; details: S. cerevisiae rad14 strain growth inhibition, hits give high values
Outline: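 Screen for anticancer potential: a yeast strain altered in DNA damage repair is grown with compound, and reduced growth is quantified against vehicle controls.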

[8] = NCI Yeast Anticancer Drug Screen. Data for the sgs1 mgt1 strain (AID 161);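 also: 0% = growth of cultures given vehicle only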; details: S. cerevisiae sgs1 mgt1 strain, hits give high values
Outline: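 Compounds are added to genetically altered yeast, and growth is compared with cultures given vehicle alone to give percent inhibition.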

[9] = NCI Yeast Anticancer Drug Screen. Data for the CLN2oe strain (AID 163);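 also: 0% = growth of vehicle-only control cultures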; details: S. cerevisiae CLN2oe strain, hits give high values
Outline: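 Compound-treated yeast; growth vs vehicle ctrl = % inhibition. Genetically altered strain (cell-cycle control).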

[10] = NCI Yeast Anticancer Drug Screen. Data for the cln2 rad14 strain (AID 165);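 also: 0% = growth equal to vehicle treated cultures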; details: S. cerevisiae cln2 rad14 strain, hits give high values
Outline: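 Growth inhibition, relative to vehicle-treated controls, is the read-out. The test organism is a yeast strain with defined genetic alterations, cln2 rad14.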

[11] = NCI Yeast Anticancer Drug Screen. Data for the bub3 strain (AID 167); details: S. cerevisiae bub3 mutant strain, hits give high values
Outline: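 Screening used yeast with an engineered genetic alteration affecting cell cycle control. Compound-exposed cultures were compared with vehicle cultures, and reduced growth was taken as inhibition.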

[12] = NCI Yeast Anticancer Drug Screen. Data for the wt2 strain (AID 169);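 also: 0% = growth of vehicle-treated yeast cultures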; details: S. cerevisiae wt2 strain growth inhibition, hits give high values
Outline: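 Compound exposure of yeast; growth compared with vehicle controls; inhibition reported.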

[13] = NCI Yeast Anticancer Drug Screen. Data for the mlh1 strain (AID 171);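 also: 0% = growth of vehicle-treated control cultures of the same strain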; details: S. cerevisiae mlh1 strain growth inhibition, hits give high values
Outline: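 Compounds are applied to a genetically altered yeast strain, and its growth is compared with that of vehicle-treated cultures to give percent inhibition.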

[14] = NCI Yeast Anticancer Drug Screen. Data for the sgs1 strain (AID 173);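 also: 0% = growth of vehicle-only control cultures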; details: S. cerevisiae sgs1 mutant, hits give high values
Outline: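 Compounds applied to genetically altered yeast; growth compared with vehicle-treated cultures to give % inhibition.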

[15] = NCI Yeast Anticancer Drug Screen. Data for the mlh1 rad18 strain (AID 175); details: S. cerevisiae mlh1 rad18 strain growth inhibition, hits give high values
Outline: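 Cells of a genetically altered yeast strain, deficient in DNA damage repair, were treated with compound. Their growth was then compared with that of vehicle-treated cultures to give inhibition.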

[16] = NCI Yeast Anticancer Drug Screen. Data for the rad18 strain (AID 177); details: S. cerevisiae rad18 mutant growth inhibition, hits give high values
Outline: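 Compounds are applied to a repair-deficient yeast strain, and growth is compared with that of vehicle-treated cultures to give percent inhibition.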

[17] = at 5.0 µM (retest, dose inferred, filed as 0.5)
[18] = at 50.0 µM (retest, dose inferred, filed as 5.0)

Measured: growth inhibition

COc1cc(CSc2ccc(O)cc2)cc(O)c1O
active: [8]; at 50.0 µM 74.7% | [15]; at 50.0 µM 73.5%
inactive: [1]; at 1.2 µM 2% | [1]; at 3.7 µM 3% | [1]; at 11.0 µM 5% | [1]; at 33.0 µM 7% | [1]; at 100.0 µM 8% | [2]; at 1.2 µM 0% | [2]; at 3.7 µM 0% | [2]; at 11.0 µM 1% | [2]; at 33.0 µM -2% | [2]; at 100.0 µM -1% | [3]; at 1.2 µM -3% | [3]; at 3.7 µM -4% | [3]; at 11.0 µM -6% | [3]; at 33.0 µM -6% | [3]; at 100.0 µM 0% | [4]; at 1.2 µM 1% | [4]; at 3.7 µM -3% | [4]; at 11.0 µM 1% | [4]; at 33.0 µM 0% | [4]; at 100.0 µM 2% | [5]; at 1.2 µM 3% | [5]; at 3.7 µM 6% | [5]; [17] 5% | [5]; at 11.0 µM -2% | [5]; at 33.0 µM 6% | [5]; [18] 42% | [5]; at 50.0 µM 60.8% | [5]; at 100.0 µM 6% | [6]; at 1.2 µM 4% | [6]; at 3.7 µM -1% | [6]; [17] -14% | [6]; at 11.0 µM -1% | [6]; at 33.0 µM -4% | [6]; [18] -6% | [6]; at 50.0 µM 54.1% | [6]; at 100.0 µM 0% | [7]; at 1.2 µM 1% | [7]; at 3.7 µM 2% | [7]; at 11.0 µM 5% | [7]; at 33.0 µM 0% | [7]; at 100.0 µM 1% | [8]; [17] -3% | [8]; [18] 30% | [9]; at 1.2 µM 6% | [9]; at 3.7 µM 8% | [9]; at 11.0 µM 10% | [9]; at 33.0 µM 12% | [9]; at 100.0 µM 17% | [10]; [17] 18% | [10]; [18] 14% | [10]; at 50.0 µM 36% | [11]; at 1.2 µM 6% | [11]; at 3.7 µM 10% | [11]; [17] -7% | [11]; at 11.0 µM 11% | [11]; at 33.0 µM 9% | [11]; [18] 14% | [11]; at 50.0 µM 61.2% | [11]; at 100.0 µM 6% | [12]; at 1.2 µM 1% | [12]; at 3.7 µM 1% | [12]; at 11.0 µM 0% | [12]; at 33.0 µM -1% | [12]; at 100.0 µM 1% | [13]; at 1.2 µM 4% | [13]; at 3.7 µM 0% | [13]; at 11.0 µM 3% | [13]; at 33.0 µM 2% | [13]; at 100.0 µM 3% | [14]; at 1.2 µM -1% | [14]; at 3.7 µM -2% | [14]; at 11.0 µM -1% | [14]; at 33.0 µM -1% | [14]; at 100.0 µM 2% | [15]; [17] 13% | [15]; [18] -1% | [16]; at 1.2 µM -2% | [16]; at 3.7 µM 1% | [16]; at 11.0 µM 2% | [16]; at 33.0 µM -10% | [16]; at 100.0 µM 10%
